Bioassay records as filed in PubChem.
USP17 block – inhibitors of human USP17 deubiquitinase | A8MUK1 | purified USP17, Ub-rhodamine cleavage fluorescence, 3 h | inhibition, % at 50 µM | 6.5% of 47,000 active | AID 1645855
USP28 block – inhibitors of human USP28 deubiquitinase; purified USP28, Ub-rhodamine cleavage fluorescence, 30 min; inhibition, % at 25 µM; AID 1645857; 3% of 47,000 active; Q96RU2
USP30 block – human USP30 deubiquitinase inhibition | Q70CQ3 | purified USP30, Ub-rhodamine cleavage fluorescence | inhibition, % at 25 µM | 5.3% of 47,000 active | AID 1645860
Target sequence (Q70CQ3 whole entry, looked up): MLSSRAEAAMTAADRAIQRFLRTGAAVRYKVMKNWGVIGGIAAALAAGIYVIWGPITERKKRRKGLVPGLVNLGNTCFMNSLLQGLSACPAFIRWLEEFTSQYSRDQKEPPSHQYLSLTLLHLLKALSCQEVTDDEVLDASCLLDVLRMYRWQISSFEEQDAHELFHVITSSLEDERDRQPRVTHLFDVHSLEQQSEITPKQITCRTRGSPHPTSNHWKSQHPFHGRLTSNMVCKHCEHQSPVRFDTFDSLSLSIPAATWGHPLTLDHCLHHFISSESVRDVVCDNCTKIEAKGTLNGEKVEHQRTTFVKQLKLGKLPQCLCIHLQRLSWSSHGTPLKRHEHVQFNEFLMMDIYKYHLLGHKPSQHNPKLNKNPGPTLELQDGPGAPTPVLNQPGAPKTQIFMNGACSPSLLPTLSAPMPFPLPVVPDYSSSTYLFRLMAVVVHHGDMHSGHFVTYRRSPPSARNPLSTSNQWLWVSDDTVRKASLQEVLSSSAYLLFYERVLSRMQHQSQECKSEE
OTUD3 block – blocks human OTUD3 ubiquitin-rhodamine cleavage. Q5T2D3. purified OTUD3, Ub-rhodamine fluorescence, 2 h. inhibition, % at 25 µM. 0.7% of 47,000 active
* hit, by the source's call; · = no result given. Sampled rows, rich in hits. Any-hit rate of the full collection: about 12%. Cut-off read from the data, not from the text of the source: active = inhibition above about 30%; inactive = the rest.

SMILES	USP17 block	USP28 block	USP30 block	OTUD3 block
COc1ccc(C)cc1NS(=O)(=O)c1cc2c3c(c1)CCC(=O)N3CCC2	-6.9	-2.7	-10.3	-6.7
CCc1nnc(-c2ccc3ccn(CC(=O)N4CCN(c5ccccn5)CC4)c3c2)o1	75.9*	30.9*	38.6*	83.2*
Cc1cccc(-c2ccc(CC3CN(C(=O)CCc4c(C)noc4C)CCNC3=O)cc2)c1 (stereo not drawn)	-12.3	-5.6	-20.4	-18.7
Cn1cc(-c2noc(Cc3cccc(C(F)(F)F)c3)n2)ccc1=O	8.9	79.1*	17.5	7.3
COc1ccc(NC(=O)CSc2nc(N)c3c4c(sc3n2)COC(C)(C)C4)cc1	50.2*	-4.6	-7.4	7.9
CCOC(=O)N1CCC(N2Cc3cccc(C(=O)Nc4ccc(S(=O)(=O)N5CCOCC5)cc4)c3C2=O)CC1	-45.9	-2.7	-21.8	-0.8
NS(=O)(=O)c1cccc(NS(=O)(=O)c2ccc(/C=C/C(=O)OCC(=O)c3ccc(Br)cc3)cc2)c1	15.4	58.9*	18.0	4.7
O=C(CSc1ncn(-c2ccccc2)n1)Nc1ccc(Cc2ccncc2)cc1	41.1*	45.9*	39.4*	15.1
O=C(CCCC(=O)N(c1ccc2c(c1)OCCO2)C(C(=O)NC1CCCCC1)c1ccc(F)cc1)Nc1ccccn1 (stereo not drawn)	34.5*	20.6	45.5*	24.8
Cc1cc(N2CCCCC2)nc2ccc(NC(=O)c3ccncc3)cc12	-7.2	37.5*	-33.1	-23.9
CCN(CC)S(=O)(=O)c1ccc(O)c(NC(=O)COc2ccccc2F)c1	33.4*	-17.1	29.9	-7.4
O=S(=O)(N1CCCC1)N1CCCC1c1ccnc(Nc2ccccn2)n1 (stereo not drawn)	2.3	0.1	-133.6	4.9
COc1ccccc1-c1noc2ncnc(N(Cc3ccco3)CC3CCCO3)c12 (stereo not drawn)	18.1	16.7	36.1*	20.7
O=C1OC(C(=O)N2CCN(S(=O)(=O)c3ccc(F)cc3)CC2)Cc2ccccc21 (stereo not drawn)	0.1	0.0	-28.9	2.5
COc1ccccc1S(=O)(=O)N1CCc2nc3ccccc3n2CC1	-5.9	-6.6	4.3	0.3
C[C@]12C(=O)N(c3ccc(C(=O)Nc4ccc(F)cc4F)cc3)C(=O)N1CCc1c2[nH]c2ccccc12	-0.2	-14.1	-81.4	-5.0
Cc1nc2ccc(C(=O)N3CCCC3c3nc(C)c4c(n3)N(CC(C)C)C(=O)C4)cc2s1 (stereo not drawn)	42.4*	-0.1	-11.1	1.5
CC(C)Cc1nc2sc3c(NCc4ccccc4)ncnc3c2c2c1COC(C)(C)C2	23.1	21.8	63.7*	24.5
COc1ccc2c(c1)CCc1c-2n[nH]c1C(=O)Nc1cc(C)on1	32.9*	34.1*	54.7*	17.5
O=C(CNc1ccc(F)c(Cl)c1)Nc1ccc2c(c1)OCCO2	16.9	63.5*	11.6	6.5
COC1CCC(C(=O)NC2CC(C)(C)Cc3nc(N4CCCC4)ncc32)CC1 (stereo not drawn)	-30.6	-27.9	-93.9	-20.5
O=C(CNc1ccc(F)cc1F)Nc1ccc2c(c1)OC(F)(F)O2	-0.3	49.1*	-6.5	-2.6
O=C(CCc1nnc2n(Cc3ccccc3)c(=O)c3ccccc3n12)N1CCCC1	6.0	7.3	17.1	4.8
NC(=O)C1CCN(C(=O)c2nnn(-c3ccccc3)n2)CC1	16.2	14.0	33.7*	9.2
CCc1ccc(NC(=O)C(C)OC(=O)/C=C/c2ccc(S(=O)(=O)Nc3cccc(S(N)(=O)=O)c3)cc2)cc1 (stereo not drawn)	33.1*	27.4	15.4	16.5
SMILES	USP17 block	USP28 block	USP30 block	OTUD3 block
O=C(NCCc1ccco1)c1ccc(N2CCOc3ccccc32)s1	57.0*	21.8	47.0*	13.7
COc1ccc(-c2nonc2NC(=O)C(c2ccccc2)c2ccccc2)cc1OC	0.0	12.3	50.6*	1.8
COc1cccc(Cn2c(=O)c3cccnc3n(-c3ccccc3)c2=O)c1	·	-37.2	-123.0	-36.0
Fc1cccc(Nc2nc(-c3ccccn3)nc3ccccc23)c1	43.3*	7.2	24.5	-2.6
CCc1noc(-c2ccn3c(CC(=O)Nc4ccccc4C)nnc3c2)n1	25.1	1.2	11.6	10.1
O=C(NC1CCCCC1)c1ccc(C23CC4CC(CC(C4)C2)C3)o1	7.3	-0.1	10.5	2.7
COc1c([C@H](CC(C)C)OC(C)=O)ccc2c1C(=O)OCc1cc(C)cc(O)c1O2	5.1	8.1	17.4	10.2
CSc1ncc(C(=O)NC(C)c2ccccc2)c(-c2ccccc2)n1 (stereo not drawn)	60.3*	8.0	23.1	10.9
O=C(Nc1ccc2[nH]c(=O)[nH]c2c1)c1cc2ccccc2o1	42.5*	-8.6	-88.5	-24.1
CCN(c1ccccc1)S(=O)(=O)c1cc2[nH]c3c(c2cc1C)C(=O)CC(C)(C)C3	32.9*	5.6	18.2	2.7
Cc1ccc(NC(=O)CC2Nc3ccccc3NC2=O)cc1[N+](=O)[O-] (stereo not drawn)	41.0*	13.6	48.8*	21.7
O=C(C1CCCC1)N1CCCC(Cc2cnc(-c3ncc[nH]3)cn2)C1 (stereo not drawn)	-12.1	-4.1	-0.2	-1.8
